Hit rate of the full screen: of about 5,500 compounds, about 2,000 (36%) were called active. Another 18% or so got no clear call; they are omitted. The list shows a part of the results. Unmarked numbers belong to inactive results. No stated cut-off is given here; in the data, active means normalized growth mostly below about 0.91 (no sharp cut-off); inconclusive means no clear call, values can overlap the other calls; inactive means mostly above about 0.92.
Experiment: chemical genetic growth profiling, strain panel (AID 1159580);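 further: tested at 20 µM; growth read once vehicle control cultures reached saturation at 30 °C; 1 = growth at the plate median or of vehicle wells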
Details: growth OD

CC(Cc1cccc(C(F)(F)F)c1)NCCOC(=O)c1ccccc1 (configuration not stated)
normalized growth (S. cerevisiae deletion strains, locus YJR075W, strain HOC1, stronger effect = lower value): 0.886
normalized growth (S. cerevisiae deletion strains, locus YKL009W, strain mrt4, stronger effect = lower value): 0.974
normalized growth (S. cerevisiae deletion strains, locus YKL068W, stronger effect = lower value): 1.01
normalized growth (S. cerevisiae deletion strains, locus YKL085W, strain MDH1 (second series), stronger effect = lower value): 0.998
normalized growth (S. cerevisiae deletion strains, locus YKL085W, strain MDH1, stronger effect = lower value): 0.998
normalized growth (S. cerevisiae deletion strains, locus YKL160W, strain elf1, stronger effect = lower value): 0.946
normalized growth (S. cerevisiae deletion strains, locus YKL190W, strain CNB1, stronger effect = lower value): 0.982
normalized growth (S. cerevisiae deletion strains, locus YKR001C, strain vps1, stronger effect = lower value): 1.03
normalized growth (S. cerevisiae deletion strains, locus YKR026C, strain gcn3, stronger effect = lower value): 0.987
normalized growth (S. cerevisiae deletion strains, locus YKR091W, strain srl3, stronger effect = lower value): 1
normalized growth (S. cerevisiae deletion strains, locus YLL001W, strain dnm1, stronger effect = lower value): 0.935
normalized growth (S. cerevisiae deletion strains, locus YLL026W, stronger effect = lower value): 0.933
normalized growth (S. cerevisiae deletion strains, locus YLL041C, strain sdh2, stronger effect = lower value): 0.993
normalized growth (S. cerevisiae deletion strains, locus YLR027C, strain aat2, stronger effect = lower value): 0.93
normalized growth (S. cerevisiae deletion strains, locus YLR039C, strain RIC1, stronger effect = lower value): 1.02
normalized growth (S. cerevisiae deletion strains, locus YLR058C, strain SHM2, stronger effect = lower value): 0.967
normalized growth (S. cerevisiae deletion strains, locus YLR102C, strain apc9, stronger effect = lower value): 1.02
normalized growth (S. cerevisiae deletion strains, locus YLR113W, strain HOG1, stronger effect = lower value): 1
normalized growth (S. cerevisiae deletion strains, locus YLR221C, strain rsa3, stronger effect = lower value): 0.956
normalized growth (S. cerevisiae deletion strains, locus YLR258W, strain gsy2, stronger effect = lower value): 0.974
normalized growth (S. cerevisiae deletion strains, locus YLR262C, strain YPT6 (second series), stronger effect = lower value): 0.785 (active)
normalized growth (S. cerevisiae deletion strains, locus YLR262C, strain YPT6, stronger effect = lower value): 1.01
normalized growth (S. cerevisiae deletion strains, locus YLR268W, strain sec22, stronger effect = lower value): 0.992
normalized growth (S. cerevisiae deletion strains, locus YLR320W, strain mms22, stronger effect = lower value): 0.913
normalized growth (S. cerevisiae deletion strains, locus YLR330W, strain CHS5, stronger effect = lower value): 0.991
normalized growth (S. cerevisiae deletion strains, locus YLR342W, strain FKS1 (second series), stronger effect = lower value): 0.745 (active)
normalized growth (S. cerevisiae deletion strains, locus YLR342W, strain FKS1, stronger effect = lower value): 0.88 (active)
normalized growth (S. cerevisiae deletion strains, locus YLR357W, strain rsc2, stronger effect = lower value): 0.987
normalized growth (S. cerevisiae deletion strains, locus YLR370C, strain arc18, stronger effect = lower value): 0.931
normalized growth (S. cerevisiae deletion strains, locus YLR371W, strain rom2, stronger effect = lower value): 1.02
normalized growth (S. cerevisiae deletion strains, locus YLR384C, strain iki3, stronger effect = lower value): 0.988
normalized growth (S. cerevisiae deletion strains, locus YLR418C, strain cdc73, stronger effect = lower value): 0.978
normalized growth (S. cerevisiae deletion strains, locus YML016C, strain PPZ1, stronger effect = lower value): 0.989
normalized growth (S. cerevisiae deletion strains, locus YML032C, strain rad52, stronger effect = lower value): 0.941
normalized growth (S. cerevisiae deletion strains, locus YML120C, strain ndi1, stronger effect = lower value): 0.953
normalized growth (S. cerevisiae deletion strains, locus YML124C, strain tub3, stronger effect = lower value): 1.02
normalized growth (S. cerevisiae deletion strains, locus YMR058W, strain fet3, stronger effect = lower value): 0.905
normalized growth (S. cerevisiae deletion strains, locus YMR078C, strain ctf18, stronger effect = lower value): 1.02
normalized growth (S. cerevisiae deletion strains, locus YMR125W, strain sto1, stronger effect = lower value): 0.97
normalized growth (S. cerevisiae deletion strains, locus YMR129W, stronger effect = lower value): 0.985
normalized growth (S. cerevisiae deletion strains, locus YMR205C, strain PFK2, stronger effect = lower value): 0.961
normalized growth (S. cerevisiae deletion strains, locus YMR223W, strain ubp8, stronger effect = lower value): 0.947
normalized growth (S. cerevisiae deletion strains, locus YMR231W, strain pep5, stronger effect = lower value): 1
normalized growth (S. cerevisiae deletion strains, locus YMR263W, strain SAP30, stronger effect = lower value): 0.962
normalized growth (S. cerevisiae deletion strains, locus YMR307W, strain GAS1, stronger effect = lower value): 0.955
normalized growth (S. cerevisiae deletion strains, locus YNL067W, strain RPL9B, stronger effect = lower value): 0.923
normalized growth (S. cerevisiae deletion strains, locus YNL071W, strain lat1, stronger effect = lower value): 0.996
normalized growth (S. cerevisiae deletion strains, locus YNL128W, strain TEP1, stronger effect = lower value): 0.951
normalized growth (S. cerevisiae deletion strains, locus YNL153C, strain GIM3, stronger effect = lower value): 0.938
normalized growth (S. cerevisiae deletion strains, locus YNL183C, strain NPR1, stronger effect = lower value): 0.895
normalized growth (S. cerevisiae deletion strains, locus YNL209W, strain ssb2, stronger effect = lower value): 0.963
normalized growth (S. cerevisiae deletion strains, locus YNL233W, strain BNI4, stronger effect = lower value): 0.877
normalized growth (S. cerevisiae deletion strains, locus YNL248C, strain rpa49, stronger effect = lower value): 0.906
normalized growth (S. cerevisiae deletion strains, locus YNL250W, strain rad50, stronger effect = lower value): 1.03
normalized growth (S. cerevisiae deletion strains, locus YNL271C, strain bni1, stronger effect = lower value): 1.01
normalized growth (S. cerevisiae deletion strains, locus YNL298W, strain CLA4, stronger effect = lower value): 1.01
normalized growth (S. cerevisiae deletion strains, locus YNL307C, strain MCK1, stronger effect = lower value): 0.974
normalized growth (S. cerevisiae deletion strains, locus YNL322C, strain KRE1 (second series), stronger effect = lower value): 1.01
normalized growth (S. cerevisiae deletion strains, locus YNL322C, strain KRE1, stronger effect = lower value): 1.01
normalized growth (S. cerevisiae deletion strains, locus YNR049C, strain mso1, stronger effect = lower value): 0.998
normalized growth (S. cerevisiae deletion strains, locus YNR052C, strain pop2, stronger effect = lower value): 0.921
normalized growth (S. cerevisiae deletion strains, locus YOL006C, strain TOP1, stronger effect = lower value): 0.605
normalized growth (S. cerevisiae deletion strains, locus YOL012C, strain htz1): 0.888
normalized growth (S. cerevisiae deletion strains, locus YOL147C, strain pex11, stronger effect = lower value): 1.01
normalized growth (S. cerevisiae deletion strains, locus YOR001W, strain rrp6, stronger effect = lower value): 0.92
normalized growth (S. cerevisiae deletion strains, locus YOR061W, strain CKA2, stronger effect = lower value): 0.994
normalized growth (S. cerevisiae deletion strains, locus YOR069W, strain VPS5, stronger effect = lower value): 0.995
normalized growth (S. cerevisiae deletion strains, locus YOR070C, strain gyp1, stronger effect = lower value): 0.985
normalized growth (S. cerevisiae deletion strains, locus YOR080W, strain dia2, stronger effect = lower value): 0.971
normalized growth (S. cerevisiae deletion strains, locus YOR083W, strain WHI5, stronger effect = lower value): 0.913
normalized growth (S. cerevisiae deletion strains, locus YOR106W, strain vam3, stronger effect = lower value): 0.906
normalized growth (S. cerevisiae deletion strains, locus YOR136W, strain idh2, stronger effect = lower value): 1.01
normalized growth (S. cerevisiae deletion strains, locus YOR144C, strain elg1, stronger effect = lower value): 1.02
normalized growth (S. cerevisiae deletion strains, locus YOR184W, strain ser1, stronger effect = lower value): 1.01
normalized growth (S. cerevisiae deletion strains, locus YOR231W, strain MKK1, stronger effect = lower value): 0.979
normalized growth (S. cerevisiae deletion strains, locus YOR265W, strain rbl2, stronger effect = lower value): 0.975
normalized growth (S. cerevisiae deletion strains, locus YOR270C, strain vph1, stronger effect = lower value): 0.72 (active)
normalized growth (S. cerevisiae deletion strains, locus YOR290C, strain snf2, stronger effect = lower value): 0.975
normalized growth (S. cerevisiae deletion strains, locus YOR316C, strain cot1, stronger effect = lower value): 1.03
normalized growth (S. cerevisiae deletion strains, locus YPL051W, strain arl3, stronger effect = lower value): 0.904 (active)
normalized growth (S. cerevisiae deletion strains, locus YPL055C, strain LGE1, stronger effect = lower value): 0.954
normalized growth (S. cerevisiae deletion strains, locus YPL078C, strain atp4, stronger effect = lower value): 0.944
normalized growth (S. cerevisiae deletion strains, locus YPL106C, strain sse1, stronger effect = lower value): 0.975
normalized growth (S. cerevisiae deletion strains, locus YPL240C, strain hsp82, stronger effect = lower value): 0.98
normalized growth (S. cerevisiae deletion strains, locus YPL241C, strain CIN2, stronger effect = lower value): 0.995
normalized growth (S. cerevisiae deletion strains, locus YPL256C, strain CLN2, stronger effect = lower value): 0.969
normalized growth (S. cerevisiae deletion strains, locus YPR119W, strain clb2, stronger effect = lower value): 1.02
normalized growth (S. cerevisiae deletion strains, locus YPR141C, strain kar3, stronger effect = lower value): 1.02
normalized growth (S. cerevisiae deletion strains, locus YPR163C, strain tif3, stronger effect = lower value): 0.928
normalized growth (S. cerevisiae deletion strains, locus YPR167C, strain met16, stronger effect = lower value): 1
normalized growth (S. cerevisiae deletion strains, strain wtn01, stronger effect = lower value): 0.978
normalized growth (S. cerevisiae strains, strain wild type, stronger effect = lower value): 0.955
